Data: PubChem BioAssay AID1159580 (chemical genetic matrix, 2015)
“And” between values parts separate entries of the source, which are not always exact repeats. Equal values may be shown once. Out of some 5,500 compounds screened, about 2,000 (36%) were called active. Roughly 18% stayed inconclusive and do not appear here. No stated cut-off is given here; in the data, active means normalized growth mostly below about 0.91 (no sharp cut-off); inconclusive means no clear call, values can overlap the other calls; inactive means mostly above about 0.92. The list shows a part of the results.

Test: chemical genetic growth profiling, strain panel (AID 1159580);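 further: tested at 20 µM; growth read once vehicle control cultures reached saturation at 30 °C; 1 = growth at the plate median or of vehicle wells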
Settings: S. cerevisiae deletion strains, growth OD

Measured: normalized growth

O=c1[nH]oc2c1CCNC2
inactive: locus YAL013W, strain DEP1, stronger effect = lower value 1 and 1.01 | locus YAL021C, strain ccr4, stronger effect = lower value 1.01 | locus YAL026C, strain drs2, stronger effect = lower value 1.01 | locus YAL030W, strain snc1, stronger effect = lower value 0.998 | locus YAL040C, strain CLN3, stronger effect = lower value 0.99 | locus YBL061C, strain skt5, stronger effect = lower value 1 | locus YBR009C, strain hhf1, stronger effect = lower value 0.987 | locus YBR021W, strain FUR4, stronger effect = lower value 1.01 | locus YBR023C, strain chs3, stronger effect = lower value 0.998 | locus YBR171W, strain sec66, stronger effect = lower value 0.985 | locus YBR229C, strain ROT2, stronger effect = lower value 1 | locus YBR231C, strain swc5, stronger effect = lower value 0.976 | locus YBR279W, strain paf1, stronger effect = lower value 1.01 | locus YCL011C, strain gbp2, stronger effect = lower value 1.01 | locus YCL016C, strain dcc1, stronger effect = lower value 1 | locus YCL029C, strain bik1, stronger effect = lower value 0.97 | locus YCL061C, strain MRC1 (second series), stronger effect = lower value 1 | locus YCL069W, strain vba3, stronger effect = lower value 1 | locus YCR088W, strain abp1, stronger effect = lower value 0.999 | locus YDL005C, strain med2, stronger effect = lower value 1 | locus YDL035C, strain GPR1, stronger effect = lower value 0.999 | locus YDL040C, strain nat1, stronger effect = lower value 0.992 | locus YDL074C, strain BRE1, stronger effect = lower value 1.04 | locus YDL101C, strain DUN1, stronger effect = lower value 1.01 | locus YDL134C, strain PPH21, stronger effect = lower value 1.01 | locus YDL185W, strain tfp1, stronger effect = lower value 0.964 | locus YDL192W, strain arf1, stronger effect = lower value 0.976 | locus YDR001C, strain nth1, stronger effect = lower value 0.996 | locus YDR069C, strain doa4, stronger effect = lower value 0.993 | locus YDR101C, strain arx1, stronger effect = lower value 0.997 | locus YDR137W, strain rgp1, stronger effect = lower value 1.02 | locus YDR150W, strain NUM1, stronger effect = lower value 0.996 and 0.999 | locus YDR159W, strain sac3, stronger effect = lower value 0.973 | locus YDR162C, strain NBP2, stronger effect = lower value 1.02 | locus YDR195W, strain ref2 0.947 | locus YDR297W, strain sur2, stronger effect = lower value 1.01 | locus YDR318W, strain mcm21, stronger effect = lower value 0.966 | locus YDR334W, strain swr1, stronger effect = lower value 1 | locus YDR335W, strain msn5, stronger effect = lower value 1 | locus YDR363W, strain ESC2, stronger effect = lower value 1.01 | locus YDR388W, stronger effect = lower value 0.986 | locus YDR392W, strain spt3, stronger effect = lower value 1.01 | locus YDR502C, strain sam2, stronger effect = lower value 1 | locus YEL003W, strain gim4, stronger effect = lower value 0.998 | locus YEL037C, strain rad23, stronger effect = lower value 0.999 | locus YEL061C, strain CIN8 (second series), stronger effect = lower value 0.998 | locus YEL061C, strain CIN8, stronger effect = lower value 0.999 | locus YER002W, strain NOP16, stronger effect = lower value 1 | locus YER015W, strain faa2, stronger effect = lower value 1.01 | locus YER016W, strain bim1, stronger effect = lower value 1 | locus YER110C, stronger effect = lower value 0.967 | locus YER111C, strain swi4, stronger effect = lower value 0.994 | locus YER155C, strain BEM2 (second series), stronger effect = lower value 0.978 | locus YER155C, strain BEM2, stronger effect = lower value 0.998 | locus YER167W, strain BCK2, stronger effect = lower value 0.973 | locus YFR010W, strain ubp6, stronger effect = lower value 1.01 | locus YGL078C, strain dbp3, stronger effect = lower value 0.994 | locus YGL086W, strain mad1, stronger effect = lower value 0.963 | locus YGL167C, strain pmr1, stronger effect = lower value 0.999 | locus YGL173C, strain kem1, stronger effect = lower value 1.01 | locus YGL227W, strain vid30, stronger effect = lower value 0.994 | locus YGL240W, strain doc1, stronger effect = lower value 0.988 | locus YGL248W, strain PDE1, stronger effect = lower value 1 | locus YGL253W, strain hxk2, stronger effect = lower value 1.02 | locus YGR078C, strain PAC10, stronger effect = lower value 1.03 and 0.994 | locus YGR135W, strain pre9, stronger effect = lower value 1.01 | locus YGR229C, strain SMI1, stronger effect = lower value 1.03 | locus YGR252W, strain gcn5, stronger effect = lower value 0.97 | locus YHR013C, strain ard1, stronger effect = lower value 0.998 | locus YHR027C, strain rpn1, stronger effect = lower value 1.01 | locus YHR030C, strain SLT2, stronger effect = lower value 0.992 and 1.01 | locus YHR079C, strain IRE1 (second series), stronger effect = lower value 1 | locus YHR079C, strain IRE1, stronger effect = lower value 1.03 | locus YHR094C, strain hxt1, stronger effect = lower value 0.973 | locus YHR129C, strain ARP1, stronger effect = lower value 1 | locus YHR142W, strain chs7, stronger effect = lower value 1.03 | locus YHR200W, strain rpn10, stronger effect = lower value 0.975 | locus YIL066C, strain RNR3, stronger effect = lower value 1.01 | locus YIL073C, strain SPO22, stronger effect = lower value 0.902 | locus YIL125W, strain kgd1, stronger effect = lower value 0.987 | locus YIR030C, strain dcg1, stronger effect = lower value 0.982 | locus YJL092W, strain hpr5, stronger effect = lower value 0.998 | locus YJL095W, strain BCK1 (second series), stronger effect = lower value 0.999 | locus YJL095W, strain BCK1, stronger effect = lower value 1.06 and 1.02 | locus YJL115W, strain asf1, stronger effect = lower value 1.01 | locus YJL129C, strain trk1, stronger effect = lower value 1 | locus YJL134W, strain LCB3, stronger effect = lower value 0.994 | locus YJL154C, strain vps35, stronger effect = lower value 0.995 | locus YJL164C, strain tpk1, stronger effect = lower value 1 | locus YJL166W, strain qcr8, stronger effect = lower value 0.965 | locus YJL168C, strain set2, stronger effect = lower value 0.988 | locus YJL187C, strain SWE1 (second series), stronger effect = lower value 1.02 | locus YJR043C, strain POL32, stronger effect = lower value 0.987 | locus YJR066W, strain TOR1, stronger effect = lower value 0.921 | locus YJR075W, strain HOC1, stronger effect = lower value 1.08
